Data on 40 compounds can be found in PubChem BioAssay (NCI).

About 83,000 compounds went through this panel and 20% of them were active in at least one assay; those are over-represented in the sample as a whole.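 Plates (96-well) were seeded with cells, treated with compound at one concentration, and incubated for 48 hours before percent growth was determined.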 Values without a mark were called inactive. Active and inactive are the calls of the source.

The experiment has as its system U251 CNS. Put plainly: NCI-60 one-dose screen, 48 h (100 = growth as untreated, 0 = no growth, -100 = all killed). As to conditions: 10 µM. As for the experimental part: Growth inhibition of the U251 human tumor cell line is measured as a screen for anti-cancer activity. Cells are grown in 96 well plates and exposed to the test compound for 48 hours. Compounds are tested at a single concentration, which is 10^-5 M for most compounds. The reported endpoint is percent growth (GI% or GIPRCNT), where numbers from 0 - 100% represent growth inhibition, and numbers from -100% - 0 represent cell death. For example, a value of 40 represents 60% growth inhibition. A value of 0 means no net growth occurred over the course of the experiment. A value of -40 indicates 40% of cells at the beginning of the experiment died by the end of the experiment. A value of -100 means all cells are dead at the end of the experiment.
NCI-60 Human Tumor Cell Lines Screen was performed using the standard one-dose NCI protocol, which is described in more detail at https://dtp.cancer.gov/discovery_development/nci-60/default.htm.
Compounds with GIPRCNT values below 10 were considered active. Activity score was based on GIPRCNT using the following formula: […]
Score is 0 for GIPRCNT values of 100 or above, 50 for GIPRCNT values of 0, and 100 for GIPRCNT values of -100.
On to `CN(C)CCN1C(=O)c2cccc3c(-c4ccc5ncn(C6CCCCC6)c5c4)ccc(c23)C1=O`, for which the growth is 12.6%. As to `COc1ccc2c(c1)C(=O)c1c-2c(OCCN(C)C)nc2cc(OC)c(OC)cc12`, the growth was 50.5%. On to `CC/C(=C(/c1ccc(OCCN(C)C)cc1)c1ccc(OC(=O)CCC(=O)c2c(C)[nH]c(/C=C3\N=C(c4ccc[nH]4)C=C3OC)c2C)cc1)c1ccccc1`, for which the growth is 12.5%. Turning to `O=C(Nc1cccc(-n2cc(-c3ccncc3)c(-c3cc(O)cc(Cl)c3)n2)c1)Nc1ccc(Cl)c(C(F)(F)F)c1`, the growth was -26.5% (active). The figure for `Cn1c(C(N)=O)cc2c1-c1nc(Nc3ccccc3)ncc1CCC2` is 26.9%. Under `COc1cc(/C=N/NC(=O)c2ccccc2Nc2cccc(C(F)(F)F)c2)cc(OC)c1OC` stands -32.1% (active).

For `O=C1/C(=C/c2ccc([N+](=O)[O-])o2)Oc2ccccc21`, the growth is 47.5%. On to `FC(F)(F)c1ccc(-c2cnc(Cl)nc2N2CCC3(CC2)OCCO3)cc1`, for which the growth was 85.3%. Regarding `CC(=O)c1cc(Cl)ccc1O`, the growth is 107%. Take `O=C1/C(=C\c2ccc(F)cc2)CN(C(=O)c2ccccc2F)C/C1=C\c1ccc(F)cc1`: the growth was -63% (active). The figure for `c1ccc(CP(Cc2ccccc2)c2ccccc2)cc1` is 93.6%; for `COc1ccc2c(c1)sc1nc(-c3ccccc3)c(-c3ccsc3)n12` it is 26.9%.

For `COc1ccc(-c2ccc3cc(C(=O)Nc4ccc(O)c(C(=O)/C=C/c5cc(OC)c(OC)c(OC)c5)c4)ccc3c2)cc1`, the growth was 92.6%.

Take `COc1ccc(C2=NN(C(=O)c3ccc(S(C)(=O)=O)cc3)C(c3ccc(OC)c(OC)c3)C2)c(OC)c1` (stereo not given): the growth was 106%. In the case of `COc1cc(CNCCCCCCN2C(=O)c3cccc4cccc(c34)C2=O)ccc1O`, the growth is 65.9%.

As for `O=C1NC(=O)c2ncccc21`, the growth is 106%. Turning to `N=C(N)c1ccc(-c2ccc(-c3cccs3)s2)s1`, the growth was -85.9% (active).

As for `COc1ccc2c(c1)sc1nc(-c3ccccc3)c(-c3ccc(O)c(OC)c3)n12`, the growth was 41.7%. In the case of `N#Cc1ncc(-c2cc(F)c(F)c(F)c2)c(NC2CCCCCC2)n1`, the growth is 50.2%.

As for `COc1cc(NC(=O)CCSc2nc3ccc(Cl)cc3c(=O)n2Cc2ccccc2)cc(OC)c1OC`, the growth is 70.2%. Turning to `COc1ccc(-c2nc(-c3nc4cc(Cl)c(Cl)cc4[nH]3)c3ccccn23)cc1`, the growth is 22.6%. As to `CCCCOc1ccc(NC(=O)Nc2nnc(C)s2)cc1`, the growth is 93.2%. As to `C=C(C(=O)c1ccccc1)C(NC(C)(C)C)c1ccccc1` (stereo not given), the growth was 4.4% (active). Turning to `CCc1ccc2c(c1)N(CCO)C1=C(C(=O)OC1)C2c1ccccc1` (stereo not given), the growth was 45.4%. Under `CCCCCCc1cc(N=Nc2ccc(S(=O)(=O)Nc3cc(C)nc(C)n3)cc2)c(O)cc1O` stands 100%; under `Cc1ncc(-c2ccoc2)c(NC2CCCCCC2)n1`, 93.5%. Consider `Cc1ccc(Nc2cc(C)nc(NCCCNc3ccnc4cc(Cl)ccc34)n2)cc1`, for which the growth is -99.2% (active). For `Nc1ccccc1NC(=O)CCCCC(=O)Nc1ccc2c(c1)/C(=C/c1ccc[nH]1)C(=O)N2`, the growth was 48.5%. For `CCN(CC)CCNc1ccc(CO)c2oc3cc(Cl)ccc3c(=O)c12`, the growth is 79.7%.

For `Cc1cc2c(C)c3cc(C)c(N)cc3nc2cc1N`, the growth was 14.9%.

As for `COc1ccc(-c2cc(/C=C3\C(=O)Nc4ccc(OC)cc43)[nH]n2)cc1`, the growth is 37.8%. For the compound `CCOCCOCCOCCOCCOCCOCCOCCOCCOCCO` (tested in a mixture with another compound), the growth is 7.66% (active).

For the compound `Clc1ccc(Sc2nc(NC3CC3)nc(Sc3ccc(Cl)cc3)n2)cc1`, the growth was 80%. Consider `S=C1SCC(c2ccccc2)S1` (stereo not given), for which the growth is 95.5%.

Regarding `Cc1occc1-c1nnc(SCC(=O)c2ccc(NC(=O)CC(C)C)cc2)o1`, the growth was 105%. Turning to `COc1ccc(Cl)cc1C(=O)Nc1nc2ccc(Cl)cc2s1`, the growth is 87.3%. As for `O=C(Nc1cccc(-n2cc(-c3ccncc3)c(-c3ccc(O)c(Cl)c3)n2)c1)Nc1cccc(C(F)(F)F)c1`, the growth is -70.8% (active). As to `CCOCC(=O)C(C#N)c1ccc(Cl)c(Cl)c1` (stereo not given), the growth was 94.7%. For the compound `CC(C)C[C@H](NC(=O)[C@H](Cc1cccc2ccccc12)NS(=O)(=O)c1cccc2cccnc12)B(O)O`, the growth is -52.9% (active). Regarding `COc1ccc(-c2nn(-c3cccc(NC(=O)Nc4cc(C(F)(F)F)cc(C(F)(F)F)c4)c3)cc2-c2ccncc2)cc1Cl`, the growth is -75.5% (active).
